# Source: PubChem BioAssay (EPA / NIEHS)
# Calls of active or inactive are those of the source. Rule for the calls: active = hit-call score of the fitted dose curve at least 0.9, where 1 is the maximum; inactive = score below 0.9.
# Tests used:
# Conditions in all cases: mRNA level, 48 h; actives raise or lower the signal
# [1] = read-out: MYC, MYC (gene 4609); assay: LTEA_HepaRG_MYC: Life Technologies and Expression Analysis (LTEA) Assay for MYC using HepaRG (AID 2283518)
# Outline: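 qRT-PCR read-out of MYC transcript (Fluidigm TaqMan, housekeeping-normalized) after 48 h chemical exposure of HepaRG cells; eight concentrations, top 100 uM, half-log steps. Bidirectional curve fitting against 0.5% DMSO vehicle baseline.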
# [2] = read-out: matrix metalloproteinase-3 (MMP3), MMP3 (gene 4314); assay: LTEA_HepaRG_MMP3: Life Technologies and Expression Analysis (LTEA) Assay for matrix metalloproteinase-3 (MMP3) using HepaRG (AID 2283519)
# Outline: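 HepaRG cells (~100,000/well) in serum-free induction medium were dosed in duplicate for 48 h with an 8-point half-log series from 100 uM, 0.5% DMSO. MMP3 mRNA was quantified by Fluidigm TaqMan qRT-PCR, normalized to three housekeeping genes.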
# [3] = read-out: Paternally Expressed 10 (PEG10), PEG10 (gene 23089); assay: LTEA_HepaRG_PEG10: Life Technologies and Expression Analysis (LTEA) Assay for Paternally Expressed 10 (PEG10) using HepaRG (AID 2283520)
# Outline: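 HepaRG, 48 h post-plating → serum-free induction medium → 48 h chemical exposure (duplicate, 8-pt, max 100 uM, half-log, 0.5% DMSO) → lysis in RLT → TaqMan qRT-PCR for PEG10, ACTB/GAPDH/POLR2A normalisation.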
# [4] = read-out: Protein phosphatase 2A (PPP2R4), PTPA (gene 5524); assay: LTEA_HepaRG_PPP2R4: Life Technologies and Expression Analysis (LTEA) Assay for Protein phosphatase 2A (PPP2R4) using HepaRG (AID 2283522)
# Outline: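 Readout is PPP2R4 transcript level by microfluidic qRT-PCR after 48 h chemical treatment of human HepaRG liver cells. Concentrations spanned 100 uM downward in half-log steps; gain or loss of signal was fitted relative to DMSO.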
# [5] = read-out: Phosphatase and tensin (PTEN), PTEN (gene 5728); assay: LTEA_HepaRG_PTEN: Life Technologies and Expression Analysis (LTEA) Assay for Phosphatase and tensin (PTEN) using HepaRG (AID 2283523)
# Outline: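 HepaRG cells, 48 h after plating, exposed in duplicate for 48 h in serum-free induction medium to 8 half-log concentrations up to 100 uM (0.5% DMSO). PTEN mRNA by qRT-PCR, normalized to ACTB, GAPDH, POLR2A; bidirectional fit versus DMSO.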
# [6] = read-out: solute carrier (SLC22A1), SLC22A1 (gene 6580); assay: LTEA_HepaRG_SLC22A1: Life Technologies and Expression Analysis (LTEA) Assay for solute carrier (SLC22A1) using HepaRG (AID 2283524)
# Outline: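 Differentiated human HepaRG cells in serum-free induction medium, exposed 48 h in duplicate to 8-point half-log series from 100 µM top in 0.5% DMSO. SLC22A1 mRNA by TaqMan qRT-PCR normalized to ACTB, GAPDH, POLR2A; bidirectional fit versus DMSO.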
# [7] = read-out: Pyruvate Dehydrogenase Kinase 4 (PDK4), PDK4 (gene 5166); assay: LTEA_HepaRG_PDK4: Life Technologies and Expression Analysis (LTEA) Assay for Pyruvate Dehydrogenase Kinase 4 (PDK4) using HepaRG (AID 2283525)
# Outline: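 HepaRG cells plated 48 h, then switched to serum-free induction medium and exposed in duplicate for 48 h to 8 half-log concentrations from 100 uM in 0.5% DMSO. PDK4 mRNA measured by qRT-PCR, normalized to ACTB, GAPDH and POLR2A; bidirectional fit versus DMSO.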
# [8] = read-out: Nuclear factor erythroid 2-related factor 2 (Homo sapiens) (UniProt Q16236); assay: LTEA_HepaRG_NFE2L2: Life Technologies and Expression Analysis (LTEA) Assay for Nuclear factor erythroid 2-related factor 2 (NFE2L2) Transcription Factor using HepaRG (AID 2283527);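 for outcome: TaqMan qRT-PCR transcript level normalised to ACTB GAPDH and POLR2A housekeeping genes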
# Outline: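 Differentiated human HepaRG cells, serum-free induction medium, exposed 48 h in duplicate to eight half-log concentrations up to 100 uM in 0.5% DMSO. NFE2L2 mRNA by Fluidigm TaqMan qRT-PCR, normalised to ACTB, GAPDH, POLR2A; bidirectional change versus DMSO.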
# [9] = read-out: succinate dehydrogenase complex iron sulfur subunit B (SDHB), SDHB (gene 6390); assay: LTEA_HepaRG_SDHB: Life Technologies and Expression Analysis (LTEA) Assay for succinate dehydrogenase complex iron sulfur subunit B (SDHB) using HepaRG (AID 2283528)
# Outline: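 Readout is SDHB transcript level by qRT-PCR, normalised to three housekeeping genes and fitted bidirectionally against 0.5% DMSO vehicle. Human HepaRG cells were treated for 48 h at up to 100 uM.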
# [10] = read-out: Signal transducer and activator of transcription 3 (Homo sapiens) (UniProt P40763); assay: LTEA_HepaRG_STAT3: Life Technologies and Expression Analysis (LTEA) Assay for Signal transducer and activator of transcription (STAT3) using HepaRG (AID 2283529)
# Outline: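 Differentiated HepaRG cells, serum-free induction medium, dosed 48 h in duplicate, 8 half-log concentrations from 100 uM in 0.5% DMSO. STAT3 mRNA by qRT-PCR, normalised to ACTB, GAPDH, POLR2A; bidirectional fit versus DMSO.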
# [11] = read-out: solute carrier (SLCO1B1), SLCO1B1 (gene 10599); assay: LTEA_HepaRG_SLCO1B1: Life Technologies and Expression Analysis (LTEA) Assay for solute carrier (SLCO1B1) using HepaRG (AID 2283530)
# Outline: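 SLCO1B1 transcript read by qRT-PCR (Fluidigm arrays), normalized to three housekeeping genes, after 48 h chemical exposure of HepaRG cells; bidirectional concentration-response fitting versus 0.5% DMSO baseline. Eight-point half-log series, maximum 100 uM.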
# [12] = read-out: sulfotransferase 2A1 (SULT2A1), SULT2A1 (gene 6822); assay: LTEA_HepaRG_SULT2A1: Life Technologies and Expression Analysis (LTEA) Assay for sulfotransferase 2A1 (SULT2A1) using HepaRG (AID 2283531)
# Outline: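 HepaRG, 48 h chemical exposure, 8-pt half-log curve from 100 uM in 0.5% DMSO, duplicates. Readout: TaqMan qRT-PCR of SULT2A1 mRNA, housekeeping-normalized. Bidirectional fit vs DMSO baseline.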
# [13] = read-out: Transforming Growth Factor (TGFA), TGFA (gene 7039); assay: LTEA_HepaRG_TGFA: Life Technologies and Expression Analysis (LTEA) Assay for Transforming Growth Factor (TGFA) using HepaRG (AID 2283532)
# Outline: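 Differentiated HepaRG cells exposed 48 hours in serum-free induction medium, 0.5% DMSO vehicle, 8-point half-log series from 100 uM, in duplicate. TGFA mRNA by TaqMan qRT-PCR, normalised to ACTB, GAPDH, POLR2A; bidirectional fit versus DMSO.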
# [14] = read-out: TIMP1, TIMP1 (gene 7076); assay: LTEA_HepaRG_TIMP1: Life Technologies and Expression Analysis (LTEA) Assay for TIMP1 using HepaRG (AID 2283534);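 note: TaqMan qRT-PCR signal normalized to ACTB GAPDH and POLR2A housekeeping genes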
# Outline: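 HepaRG, 48 h exposure, 8-pt half-log series from 100 uM in 0.5% DMSO, duplicates; TIMP1 transcript by Fluidigm qRT-PCR, housekeeping-normalized; bidirectional curve fit vs DMSO baseline.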
# [15] = read-out: Tumor necrosis factor receptor 1 (TNFRSF1A), TNFRSF1A (gene 7132); assay: LTEA_HepaRG_TNFRSF1A: Life Technologies and Expression Analysis (LTEA) Assay for Tumor necrosis factor receptor 1 (TNFRSF1A) using HepaRG (AID 2283535)
# Outline: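 HepaRG, 48 h plating then 48 h chemical exposure, serum-free induction media; 8-pt CRC from 100 uM, half-log, 0.5% DMSO vehicle, duplicates. Readout: TaqMan qRT-PCR (Fluidigm), housekeeping-gene normalized; bidirectional fit vs DMSO.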
# [16] = read-out: Thyroid Hormone Responsive (THRSP), THRSP (gene 7069); assay: LTEA_HepaRG_THRSP: Life Technologies and Expression Analysis (LTEA) Assay for Thyroid Hormone Responsive (THRSP) using HepaRG (AID 2283536)
# Outline: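 Differentiated HepaRG cells treated 48 h in serum-free induction medium with 8 half-log concentrations up to 100 uM (0.5% DMSO), duplicates. THRSP mRNA by TaqMan qRT-PCR normalised to ACTB, GAPDH, POLR2A; bidirectional fit versus DMSO.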
# [17] = read-out: Cellular tumor antigen p53 (Homo sapiens) (UniProt P04637); assay: LTEA_HepaRG_TP53: Life Technologies and Expression Analysis (LTEA) Assay for Tumor Protein P53 (TP53) using HepaRG (AID 2283537)
# Outline: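 Read-out is TP53 transcript level by microfluidic qRT-PCR, normalised to three housekeeping genes and fitted bidirectionally against DMSO. Human HepaRG cells received compounds for 48 h, highest concentration 100 uM.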
# [18] = read-out: Nuclear factor NF-kappa-B p105 subunit (Homo sapiens) (UniProt P19838); assay: LTEA_HepaRG_NFKB1: Life Technologies and Expression Analysis (LTEA) Assay for Nuclear Factor Kappa B Subunit 1 (NFKB1) using HepaRG (AID 2283521);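 for outcome: TaqMan qRT-PCR transcript normalised to ACTB GAPDH and POLR2A housekeeping genes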
# Outline: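 HepaRG, 48 h exposure; 8-pt half-log series from 100 uM in 0.5% DMSO; duplicates. Readout: NFKB1 mRNA by qRT-PCR (Fluidigm arrays), housekeeping-normalized. Gain/loss fit vs DMSO baseline.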
# [19] = read-out: Transforming Growth Factor (TGFB1), TGFB1 (gene 7040); assay: LTEA_HepaRG_TGFB1: Life Technologies and Expression Analysis (LTEA) Assay for Transforming Growth Factor (TGFB1) Transporter using HepaRG (AID 2283533)
# Outline: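 qRT-PCR readout of TGFB1 transcript in HepaRG lysates, normalized to three housekeeping genes; gain or loss of signal fitted relative to 0.5% DMSO vehicle. Exposure: 48 h, 8-point curve from 100 uM, duplicate wells.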
# [20] = read-out: NAD(P)H dehydrogenase [quinone] 1 (NQO1), NQO1 (gene 1728); assay: LTEA_HepaRG_NQO1: Life Technologies and Expression Analysis (LTEA) Assay for NAD(P)H dehydrogenase [quinone] 1 (NQO1) using HepaRG (AID 2283526)
# Outline: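 HepaRG, 48 h post-plating → serum-free induction medium → test chemical 48 h (duplicate, 100 uM top, half-log x8, 0.5% DMSO) → RNA isolation → qRT-PCR, ACTB/GAPDH/POLR2A normalization; bidirectional curve fit vs DMSO baseline.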
# Signal transducer and activator of transcription 3 (Homo sapiens), sequence (P40763 whole entry, looked up): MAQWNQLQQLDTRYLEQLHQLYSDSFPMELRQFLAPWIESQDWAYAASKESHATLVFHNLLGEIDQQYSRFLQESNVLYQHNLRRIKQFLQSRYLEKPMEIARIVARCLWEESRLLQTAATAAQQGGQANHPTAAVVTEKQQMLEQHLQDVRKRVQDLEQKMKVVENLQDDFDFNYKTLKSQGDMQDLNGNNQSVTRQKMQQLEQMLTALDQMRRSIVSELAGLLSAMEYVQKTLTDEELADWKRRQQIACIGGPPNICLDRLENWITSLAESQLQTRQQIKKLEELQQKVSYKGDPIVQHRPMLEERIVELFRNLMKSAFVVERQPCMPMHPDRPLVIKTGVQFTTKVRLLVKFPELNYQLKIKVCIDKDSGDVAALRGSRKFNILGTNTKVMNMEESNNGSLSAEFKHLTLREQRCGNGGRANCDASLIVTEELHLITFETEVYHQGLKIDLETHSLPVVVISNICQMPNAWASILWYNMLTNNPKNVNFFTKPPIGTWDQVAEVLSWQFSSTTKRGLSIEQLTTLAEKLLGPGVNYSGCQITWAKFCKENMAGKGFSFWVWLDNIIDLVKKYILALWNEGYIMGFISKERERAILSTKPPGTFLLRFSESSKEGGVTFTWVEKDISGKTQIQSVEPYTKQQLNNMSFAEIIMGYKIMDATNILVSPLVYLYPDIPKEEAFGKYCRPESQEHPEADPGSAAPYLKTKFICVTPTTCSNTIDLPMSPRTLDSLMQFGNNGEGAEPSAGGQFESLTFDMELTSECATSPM
# Nuclear factor NF-kappa-B p105 subunit (Homo sapiens), sequence (P19838 whole entry, looked up): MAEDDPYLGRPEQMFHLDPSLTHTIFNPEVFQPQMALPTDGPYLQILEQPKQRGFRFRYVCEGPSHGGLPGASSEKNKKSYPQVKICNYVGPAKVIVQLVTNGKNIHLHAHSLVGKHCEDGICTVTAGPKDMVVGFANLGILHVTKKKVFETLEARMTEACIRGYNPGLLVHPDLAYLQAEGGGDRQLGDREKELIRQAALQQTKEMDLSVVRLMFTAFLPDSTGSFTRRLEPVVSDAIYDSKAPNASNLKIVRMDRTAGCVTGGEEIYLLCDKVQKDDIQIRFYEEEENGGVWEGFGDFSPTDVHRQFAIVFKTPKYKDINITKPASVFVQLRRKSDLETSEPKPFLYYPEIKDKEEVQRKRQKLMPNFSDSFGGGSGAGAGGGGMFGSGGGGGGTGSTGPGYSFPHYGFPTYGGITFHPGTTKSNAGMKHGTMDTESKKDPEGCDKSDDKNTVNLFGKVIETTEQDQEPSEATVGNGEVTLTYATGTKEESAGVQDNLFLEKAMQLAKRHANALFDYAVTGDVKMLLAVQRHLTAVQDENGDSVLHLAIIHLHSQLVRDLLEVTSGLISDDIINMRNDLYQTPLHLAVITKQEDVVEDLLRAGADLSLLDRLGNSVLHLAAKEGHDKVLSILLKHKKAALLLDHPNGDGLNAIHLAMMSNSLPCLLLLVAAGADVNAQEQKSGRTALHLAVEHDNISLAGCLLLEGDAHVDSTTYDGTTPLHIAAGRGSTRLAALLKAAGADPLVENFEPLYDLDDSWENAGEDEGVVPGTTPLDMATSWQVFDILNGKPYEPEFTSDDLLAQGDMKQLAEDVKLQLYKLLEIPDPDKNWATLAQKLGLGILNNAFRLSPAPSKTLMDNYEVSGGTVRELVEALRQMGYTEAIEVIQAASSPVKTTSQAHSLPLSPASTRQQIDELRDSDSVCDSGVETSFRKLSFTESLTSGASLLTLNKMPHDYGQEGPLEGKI
# Nuclear factor erythroid 2-related factor 2 (Homo sapiens), sequence (Q16236 whole entry, looked up): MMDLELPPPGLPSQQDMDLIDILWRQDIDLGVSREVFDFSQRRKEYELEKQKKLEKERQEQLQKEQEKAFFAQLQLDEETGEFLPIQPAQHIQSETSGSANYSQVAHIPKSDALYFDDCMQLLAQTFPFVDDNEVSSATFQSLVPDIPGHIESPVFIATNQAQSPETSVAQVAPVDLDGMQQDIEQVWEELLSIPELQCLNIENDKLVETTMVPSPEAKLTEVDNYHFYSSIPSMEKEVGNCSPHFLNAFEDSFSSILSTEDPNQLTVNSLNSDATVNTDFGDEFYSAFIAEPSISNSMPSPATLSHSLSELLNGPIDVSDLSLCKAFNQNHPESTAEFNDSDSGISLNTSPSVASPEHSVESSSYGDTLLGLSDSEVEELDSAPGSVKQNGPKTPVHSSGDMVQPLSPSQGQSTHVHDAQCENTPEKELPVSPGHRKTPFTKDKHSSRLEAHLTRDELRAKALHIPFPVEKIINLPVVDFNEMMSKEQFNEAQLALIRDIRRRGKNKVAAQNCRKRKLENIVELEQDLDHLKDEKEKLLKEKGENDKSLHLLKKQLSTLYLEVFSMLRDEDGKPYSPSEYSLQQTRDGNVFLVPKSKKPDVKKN
# Cellular tumor antigen p53 (Homo sapiens), sequence (P04637 whole entry, looked up): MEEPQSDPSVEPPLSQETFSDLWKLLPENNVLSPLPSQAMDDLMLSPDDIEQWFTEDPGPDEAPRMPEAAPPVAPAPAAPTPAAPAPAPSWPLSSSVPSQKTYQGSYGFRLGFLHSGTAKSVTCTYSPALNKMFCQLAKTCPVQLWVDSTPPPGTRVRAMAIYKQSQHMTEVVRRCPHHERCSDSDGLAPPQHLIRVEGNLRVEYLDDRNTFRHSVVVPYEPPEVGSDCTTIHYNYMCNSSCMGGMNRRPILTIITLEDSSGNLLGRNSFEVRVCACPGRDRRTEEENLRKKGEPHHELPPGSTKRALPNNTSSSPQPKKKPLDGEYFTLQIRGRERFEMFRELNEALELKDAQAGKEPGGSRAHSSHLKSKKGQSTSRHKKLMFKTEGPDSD
structure (smiles),measurement,setting,value
CC[C@H](C)[C@@H](C(=O)O)n1sc2ccccc2c1=O,outcome,[1],inactive
same,outcome,[2],inactive
same,outcome,[3],inactive
same,outcome,[4],inactive
same,outcome,[5],inactive
same,outcome,[6],inactive
same,outcome,[7],inactive
same,outcome,[8],inactive
same,outcome,[9],inactive
same,outcome,[10],inactive
same,outcome,[11],inactive
same,outcome,[12],inactive
same,outcome,[13],inactive
same,outcome,[14],inactive
same,outcome,[15],inactive
same,outcome,[16],inactive
same,outcome,[17],inactive
CN1CCC[C@H]1c1cccnc1,outcome,[1],inactive
same,outcome,[2],inactive
same,outcome,[3],inactive
same,outcome,[4],inactive
same,outcome,[5],inactive
same,outcome,[6],inactive
same,outcome,[7],inactive
same,outcome,[8],inactive
same,outcome,[9],inactive
same,outcome,[10],inactive
same,outcome,[12],inactive
same,outcome,[14],inactive
same,outcome,[15],inactive
same,outcome,[16],inactive
c1ccc2c(c1)ccc1ccccc12,outcome,[1],inactive
same,outcome,[2],inactive
same,outcome,[3],inactive
same,outcome,[18],inactive
same,outcome,[4],inactive
same,outcome,[5],inactive
same,outcome,[6],inactive
same,outcome,[7],inactive
same,outcome,[8],inactive
same,outcome,[9],inactive
same,outcome,[10],inactive
same,outcome,[12],inactive
same,outcome,[14],inactive
same,outcome,[15],inactive
same,outcome,[16],inactive
same,outcome,[17],inactive
CC(=O)NC1(c2cccc(F)c2)CCN(CC[C@@]2(c3ccc(Cl)c(Cl)c3)CN(c3ccccc3)C(=O)CO2)CC1,outcome,[1],inactive
same,outcome,[2],inactive
same,outcome,[3],inactive
same,AC50,[18],61.6 µM (active)
same,outcome,[4],inactive
same,AC50,[5],65.3 µM (active)
same,AC50,[6],77.2 µM (active)
same,outcome,[7],inactive
same,AC50,[8],76.3 µM (active)
same,outcome,[9],inactive
same,outcome,[10],inactive
same,outcome,[12],inactive
same,outcome,[14],inactive
same,outcome,[15],inactive
same,AC50,[16],20.5 µM (active)
same,outcome,[17],inactive
CCCCCCCCC(=O)O,outcome,[1],inactive
same,outcome,[2],inactive
same,outcome,[3],inactive
same,outcome,[4],inactive
same,outcome,[5],inactive
same,outcome,[6],inactive
same,outcome,[7],inactive
same,outcome,[8],inactive
same,outcome,[9],inactive
same,outcome,[10],inactive
same,outcome,[12],inactive
same,outcome,[19],inactive
same,outcome,[14],inactive
same,outcome,[15],inactive
same,outcome,[16],inactive
same,outcome,[17],inactive
N#C[C@@H]1CC(F)(F)CN1C(=O)CNC1CC2CCC(C1)N2c1ncccn1 (some centres not stated),outcome,[1],inactive
same,outcome,[2],inactive
same,outcome,[3],inactive
same,AC50,[18],1.8 µM (active)
same,outcome,[4],inactive
same,outcome,[5],inactive
same,outcome,[6],inactive
same,outcome,[7],inactive
same,outcome,[8],inactive
same,outcome,[9],inactive
same,AC50,[10],12.5 µM (active)
same,outcome,[12],inactive
same,outcome,[14],inactive
same,outcome,[15],inactive
same,outcome,[16],inactive
same,outcome,[17],inactive
CC(C)(C)c1cc(C(C)(C)C)c(O)c(C(C)(C)C)c1,outcome,[1],inactive
same,outcome,[2],inactive
same,outcome,[3],inactive
same,outcome,[4],inactive
same,outcome,[5],inactive
same,outcome,[6],inactive
same,AC50,[7],23.5 µM (active)
same,outcome,[20],inactive
same,outcome,[8],inactive
same,outcome,[9],inactive
same,outcome,[10],inactive
same,outcome,[11],inactive
same,outcome,[12],inactive
same,outcome,[14],inactive
same,outcome,[15],inactive
same,AC50,[16],17.9 µM (active)
same,outcome,[17],inactive
